Source: the OligoGym collection

Target: AGAP3
Experiment: pooled miR-30 sensor sort-seq; sequence = guide strand
Conditions: shRNA
Further: reference of the scale not given here.

Sequence | sensor-assay potency score (higher = more potent)
TTGTACACCGTCTGGAAACTGA | -0.718
TCTGCTGTCGTCGATAACCCGG | -1.3
TACCAGATGAGCAGCTGCGTGA | -0.56
ATACTTCTTCTTCCACTCCTTG | -0.733
TGGAACTGAGTACCTCAGCTGG | -1.58
TTCATCTCGGATCAGCAGCAGG | -1.26
TACACAAACATAAATATTCCAA | -0.597
ATTGGGTGCATCGCAGTCGATA | -1.38
TTCCCTGGCACTTTCACCGTTG | -0.316
TTAAGCTCCGGTACGGAGCGGC | -0.14
TACTTCTTCTTCCACTCCTTGT | -0.51
TCGCAGTCGATACAAAAGCTGT | -1.8

Target: AGBL5
Experiment: as above
Conditions: shRNA

Sequence | sensor-assay potency score (higher = more potent)
TTTCAGCACAGTCTGGTCGGGT | -0.447
TTCCGTTTCAGCACAGTCTGGT | 0.615
TTGTAGATTGCAACACGGCCGC | -0.607
TTCTTCTCTGAGAAATTGCAGC | -0.823
TAGATTAGTAAGGCTGCTGTGC | -0.537
TTGTAGTTGCATTCAAGTGTGT | 0.25
TTTGGAAGCATGTCCATGCAGG | -0.608
TTGCATTCAAGTGTGTAGCTGT | 0.765
ATCTACACGAAGTCCATCCAGA | -1.07
AATAGTTCCACAGTGTATCTGG | 0.759
TTTAGGGACAAAACAAACCTCA | -0.454
TTGAAGACAAAGCTAGATGGAG | -0.419

Target: AGPAT6
Experiment: as above
Conditions: shRNA

Sequence | sensor-assay potency score (higher = more potent)
AAGATGATCACATCGATCGGTG | -0.372
TAAGTGAACATGTTTACTCATG | -1.14
TATTGATGCAGGTTCCTTCTGG | -0.00526
TACTACTACCACTTCGACGAAT | -0.506
TTCTAGTGAAGTGGGATCCTTT | -0.0261
TTGAACATCATCACCGATGTAT | 0.749
TTGATCTCTTCTTCTAGTGAAG | -1.1
TCTCTTTGATCTCTTCTTCTAG | -0.219
TTCATCTGCCTCTCTAGTCATG | -1.09
ATACTTGATAGCAACAGGGTAA | -0.725
TTTTTGAACATCATCACCGATG | -0.209
TCTTCTTCTAGTGAAGTGGGAT | -0.236
